Experimental data taken from PubChem BioAssay (NCI).
The panel holds about 79,000 compounds, 15% with a hit somewhere; the sample as a whole holds those more often. The source made the active and inactive calls. Rule as the data show it: active = growth inhibition above about 70%; inactive = the rest.

experiment: NCI Yeast Anticancer Drug Screen. Data for the cln2 rad14 strain (AID 165);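 also: 0% = growth equal to vehicle treated cultures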; conditions: S. cerevisiae cln2 rad14 strain, at 5.0 µM (retest, dose inferred, filed as 0.5), hits give high values
Method in brief: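 Each compound was tested on cln2 rad14 yeast. Inhibition of growth was calculated against vehicle-exposed controls.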

| SMILES | growth inhibition |
| --- | --- |
| CN(C)CC(CN1CCCC1)C(=O)c1ccccc1 (centres undefined) | 26% (inactive) |
| COc1ccc(/C(Cl)=C(/c2ccc(O)cc2)c2ccc(OCCN(C)C)cc2)cc1 | 34% (inactive) |
| CCCCCC(Oc1ccc(Cl)cc1)C(=O)O (centres undefined) | -1% (inactive) |
| N#CSC#CCCC#CSC#N | 99% (active) |
| c1ccc(-c2cc(CN3CCOCC3)c(-c3ccccc3)o2)cc1 | -6% (inactive) |
| CC(=O)Nc1c([N+](=O)[O-])cc2c3c(cccc13)C=C2 | 6% (inactive) |
| CCOc1nc(N)nc(C)c1N=Nc1ccc(Br)cc1 | 4% (inactive) |
| C=CC1(NC(=O)c2ccccc2)CCC(C(C)(C)C)CC1 (centres undefined) | 5% (inactive) |
| Cc1cccc2ccc3cc(CC(=O)O)c4cccc(C)c4c3c12 | 33% (inactive) |
| CCCCSc1nc2c([nH]1)c(=S)n(C)c(=S)n2C | -5% (inactive) |
| COC(=O)c1ccccc1CC(Cc1ccc2c(c1)CCC2)C(=O)OC (centres undefined) | 9% (inactive) |
| COc1ccccc1/C=C1\NC(=S)N(/C=C2\C(=O)Oc3ccccc3C2=O)C1=O | -9% (inactive) |
| CC12C(=O)OC(=O)C1C1c3ccccc3C2c2ccccc21 (centres undefined) | 51% (inactive) |
| CCOC(=O)C(F)C(Br)C(=O)OCC (centres undefined) | 98% (active) |
| CCCCCCCCCCCCCCCCC/C=N\NC(=O)CCCC(=O)N/N=C/CCCCCCCCCCCCCCCCC | 4% (inactive) |
| CC(C(=O)NN)C(O)C(C)(C)O (centres undefined) | 1% (inactive) |
| COC(=O)C1C2CC3c4[nH]c5cc(OC)c(Br)cc5c4CCN3CC2CC(OC(=O)c2cc(OC)c(OC)c(OC)c2)C1OC (centres undefined) | 8% (inactive) |
| CCCN(CCC)C(=S)N/N=C/c1cccc(C)n1 | -9% (inactive) |
| Cc1cccc2c1Oc1ccccc1C2N1C(=O)/C(=C/c2cccs2)SC1=S (centres undefined) | -11% (inactive) |
| COc1ccc(OC(C)=O)c2c1CCC=CC2=O | 14% (inactive) |
| COC(=O)CSc1nc2[nH]c(SC)c(C(N)=O)c2c(=O)n1-c1ccccc1 | -5% (inactive) |
| O=C(Nc1ccc(Cl)c(Cl)c1Cl)Oc1c(Cl)c(Cl)c(Cl)c(Cl)c1Cl | 13% (inactive) |
| COc1ccc(CCCC(=O)O)c2c(OC)cccc12 | 23% (inactive) |
| FC(F)(F)c1ccc(Nc2ccc(C(F)(F)F)cc2)cc1 | -5% (inactive) |
| O=C(c1ccccc1)C(Br)CCCC(Br)C(=O)c1ccccc1 (centres undefined) | 15% (inactive) |
| CC1(C)c2ccccc2Cc2cc3ccccc3nc21 | 1% (inactive) |
| COc1ccc2c(c1)[n+]([O-])c(-c1ccc(Cl)c(Cl)c1)c(N)[n+]2[O-] | 38% (inactive) |

same assay, conditions: S. cerevisiae cln2 rad14 strain, at 50.0 µM (retest, dose inferred, filed as 5.0), hits give high values

| SMILES | growth inhibition |
| --- | --- |
| CN(C)CC(CN1CCCC1)C(=O)c1ccccc1 (centres undefined) | 33% (inactive) |
| COc1ccc(/C(Cl)=C(/c2ccc(O)cc2)c2ccc(OCCN(C)C)cc2)cc1 | 34% (inactive) |
| CCCCCC(Oc1ccc(Cl)cc1)C(=O)O (centres undefined) | 87% (active) |
| N#CSC#CCCC#CSC#N | 99% (active) |
| c1ccc(-c2cc(CN3CCOCC3)c(-c3ccccc3)o2)cc1 | 99% (active) |
| CC(=O)Nc1c([N+](=O)[O-])cc2c3c(cccc13)C=C2 | 77% (active) |
| CCOc1nc(N)nc(C)c1N=Nc1ccc(Br)cc1 | 30% (inactive) |
| C=CC1(NC(=O)c2ccccc2)CCC(C(C)(C)C)CC1 (centres undefined) | 86% (active) |
| Cc1cccc2ccc3cc(CC(=O)O)c4cccc(C)c4c3c12 | 99% (active) |
| CCCCSc1nc2c([nH]1)c(=S)n(C)c(=S)n2C | 85% (active) |
| COC(=O)c1ccccc1CC(Cc1ccc2c(c1)CCC2)C(=O)OC (centres undefined) | -2% (inactive) |
| COc1ccccc1/C=C1\NC(=S)N(/C=C2\C(=O)Oc3ccccc3C2=O)C1=O | 47% (inactive) |
| CC12C(=O)OC(=O)C1C1c3ccccc3C2c2ccccc21 (centres undefined) | 95% (active) |
| CCOC(=O)C(F)C(Br)C(=O)OCC (centres undefined) | 98% (active) |
| CCCCCCCCCCCCCCCCC/C=N\NC(=O)CCCC(=O)N/N=C/CCCCCCCCCCCCCCCCC | 10% (inactive) |
| CC(C(=O)NN)C(O)C(C)(C)O (centres undefined) | -9% (inactive) |
| COC(=O)C1C2CC3c4[nH]c5cc(OC)c(Br)cc5c4CCN3CC2CC(OC(=O)c2cc(OC)c(OC)c(OC)c2)C1OC (centres undefined) | 86% (active) |
| CCCN(CCC)C(=S)N/N=C/c1cccc(C)n1 | 100% (active) |
| Cc1cccc2c1Oc1ccccc1C2N1C(=O)/C(=C/c2cccs2)SC1=S (centres undefined) | 1% (inactive) |
| COc1ccc(OC(C)=O)c2c1CCC=CC2=O | 80% (active) |
| COC(=O)CSc1nc2[nH]c(SC)c(C(N)=O)c2c(=O)n1-c1ccccc1 | 3% (inactive) |
| O=C(Nc1ccc(Cl)c(Cl)c1Cl)Oc1c(Cl)c(Cl)c(Cl)c(Cl)c1Cl | 99% (active) |
| COc1ccc(CCCC(=O)O)c2c(OC)cccc12 | 55% (inactive) |
| FC(F)(F)c1ccc(Nc2ccc(C(F)(F)F)cc2)cc1 | 100% (active) |
| O=C(c1ccccc1)C(Br)CCCC(Br)C(=O)c1ccccc1 (centres undefined) | 32% (inactive) |
| CC1(C)c2ccccc2Cc2cc3ccccc3nc21 | 95% (active) |
| COc1ccc2c(c1)[n+]([O-])c(-c1ccc(Cl)c(Cl)c1)c(N)[n+]2[O-] | 98% (active) |
